Our source for the Potency values is PubChem BioAssay (NCATS).

The structures appear in SMILES notation. Activity calls are given as the source filed them. Unless noted, calls follow the shape of the full dose curve.
Potency is read from the fitted curve at half-maximal effect.

Sequence of Glucocorticoid receptor (Homo sapiens) (P04150 whole entry, looked up): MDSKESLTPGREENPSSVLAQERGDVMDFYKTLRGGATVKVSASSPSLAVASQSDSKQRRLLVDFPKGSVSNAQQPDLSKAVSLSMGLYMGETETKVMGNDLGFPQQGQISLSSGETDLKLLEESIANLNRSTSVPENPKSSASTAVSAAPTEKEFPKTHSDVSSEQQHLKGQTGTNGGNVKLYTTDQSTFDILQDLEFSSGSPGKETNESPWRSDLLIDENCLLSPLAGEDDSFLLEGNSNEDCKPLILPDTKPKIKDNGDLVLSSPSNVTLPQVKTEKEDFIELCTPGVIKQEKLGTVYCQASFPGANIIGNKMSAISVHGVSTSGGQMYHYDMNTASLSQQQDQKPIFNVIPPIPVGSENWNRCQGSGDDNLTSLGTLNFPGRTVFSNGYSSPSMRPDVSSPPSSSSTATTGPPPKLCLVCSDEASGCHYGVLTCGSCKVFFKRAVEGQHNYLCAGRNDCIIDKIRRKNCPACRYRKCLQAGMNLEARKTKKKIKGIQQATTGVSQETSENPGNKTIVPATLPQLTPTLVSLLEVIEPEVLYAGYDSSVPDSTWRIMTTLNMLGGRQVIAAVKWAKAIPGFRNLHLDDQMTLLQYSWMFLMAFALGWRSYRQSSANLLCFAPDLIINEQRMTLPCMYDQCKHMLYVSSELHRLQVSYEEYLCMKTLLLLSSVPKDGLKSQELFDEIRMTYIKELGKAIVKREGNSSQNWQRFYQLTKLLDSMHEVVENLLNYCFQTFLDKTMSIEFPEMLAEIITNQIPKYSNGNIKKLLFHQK

The first assay has as its target Glucocorticoid receptor (Homo sapiens) (UniProt P04150). As to the kind of experiment: GR-GFP Redistribution (AID 450;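 active = compounds whose dose series gives a full or clear partial fitted curve of increased nuclear translocation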). The note with it: U2OS GR-GFP nuclear translocation, laser cytometry, 2 h.
For the compound `COc1ncc2nc(-c3cc(F)cc(F)c3)c(=O)n(CCC#N)c2n1`, the Potency was > 9.22 µM (inactive).

For the compound `Cc1nc2cnc(Nc3ccccc3)nc2n(C)c1=O`, the Potency was > 9.22 µM (inactive).

For `COc1ccc(-n2c(=O)c(C)nc3cnc(Oc4ccccc4)nc32)cc1`, the Potency is > 9.22 µM (inactive).

As for `COc1ccccc1CCn1c(=O)c(-c2cc(F)cc(F)c2)nc2cncnc21`, the Potency is > 9.22 µM (inactive).

Take `COc1cccc(-c2ccc3ncnc(NC4CCNCC4)c3c2)c1`: the Potency is > 46 µM (inactive).

Regarding `COc1cccc(-c2cc(NCc3cccs3)ncn2)c1`, the Potency was > 46 µM (inactive).

In the case of `Cn1c(=O)c(-c2cc(F)cc(F)c2)nc2cnc(Oc3ccccc3)nc21`, the Potency was > 9.22 µM (inactive).

For `CNc1nc(-c2ccccc2Cl)nc2ccccc12`, the Potency was > 46 µM (inactive).

As to `O=C(O)C1CCN(c2ncnc3ccc(-c4ccccc4C(F)(F)F)cc23)CC1`, the Potency was > 46 µM (inactive).

In the case of `CC(=O)NCCNc1nc(-c2ccccc2Cl)nc2ccccc12`, the Potency is > 46 µM (inactive).

For `CN(C)c1ccc(-c2cncnc2NCc2cccs2)cc1`, the Potency was > 46 µM (inactive).

As to `O=c1c(-c2ccc(F)cc2)nc2cnc(N3CCOCC3)nc2n1C[C@H]1CCCO1`, the Potency is > 9.22 µM (inactive).

Consider `Cc1cccc(CNc2ncncc2-c2cccc(C#N)c2)c1`, for which the Potency is > 46 µM (inactive).

On to `COc1ccc(Oc2ncc3nc(-c4ccc(OC)cc4)c(=O)n(Cc4cccs4)c3n2)cc1`, for which the Potency was > 9.22 µM (inactive).

As for `Cc1cccc(CNc2ncncc2-c2ccc3c(c2)OCO3)c1`, the Potency was > 46 µM (inactive).

On to `N#CCCn1c(=O)cnc2cnc(N3CCOCC3)nc21`, for which the Potency is > 9.22 µM (inactive).

Turning to `COc1ncc2nc(-c3cccs3)c(=O)n(-c3ccccc3)c2n1`, the Potency is > 9.22 µM (inactive).

As to `COc1ccc2[nH]cc(CCNc3cc(-c4ccccc4C(F)(F)F)ncn3)c2c1`, the Potency was > 46 µM (inactive).

Consider `Cc1nc2cnc(Oc3cccc(Cl)c3)nc2n(CCC#N)c1=O`, for which the Potency was > 9.22 µM (inactive).

In the case of `COc1ncc2ncc(=O)n(C)c2n1`, the Potency is > 9.22 µM (inactive).

In the case of `c1ccc2c(-n3ccnc3)nc(-c3ccoc3)nc2c1`, the Potency was > 46 µM (inactive).

`COc1cccc(-c2nccc(-n3ccnc3)n2)c1`: the Potency was > 46 µM (inactive).

`CN(C)c1ccc(-c2cc(-n3ccnc3)ncn2)cc1`: the Potency was > 46 µM (inactive).

A further assay shares this target. As to the kind of experiment: GR-EFC Redistribution (AID 451). The note with it: CHO-K1 GR-EFC translocation, beta-gal luminescence, 2 h. The gist of the method: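 Translocation of GR-ED fusion to nuclear EA restores b-gal, read by luminescence after 1 h room-temperature detection. Engineered CHO-K1 biosensor cells, 1,000/well, exposed 2 h at 37 C to titrations up to 46 uM final.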
Consider `Clc1ccccc1-c1nccc(-n2ccnc2)n1`, for which the Potency is > 46 µM (inactive).

Take `Cc1cccc(CNc2ccnc(-c3ccoc3)n2)c1`: the Potency is > 46 µM (inactive).

`c1nc(NC2CCNCC2)c2cc(-c3ccc4c(c3)OCO4)ccc2n1`: the Potency was > 46 µM (inactive).

Consider `O=c1c(-c2ccccc2)nc2cnc(Oc3ccccc3)nc2n1Cc1cccs1`, for which the Potency was > 46 µM (inactive).

As to `COc1ccc(-n2c(=O)c(-c3cn(C)c4ccccc34)nc3cnc(OC)nc32)cc1`, the Potency is > 46 µM (inactive).

For `CN(C)c1ncc2ncc(=O)n(CCC#N)c2n1`, the Potency is > 46 µM (inactive).

With `COc1ccccc1CNc1ncncc1-c1ccoc1`, the Potency is > 46 µM (inactive).

`COc1ncc2ncc(=O)n(Cc3cccs3)c2n1`: the Potency was > 46 µM (inactive).

`FC(F)(F)c1ccccc1-c1cc(N2CCNCC2)ncn1`: the Potency is > 46 µM (inactive).

For `CC(=O)NCCNc1nc(-c2ccccc2C(F)(F)F)nc2ccccc12`, the Potency was > 46 µM (inactive).

Turning to `COc1ccccc1CNc1ccnc(-c2ccoc2)n1`, the Potency is > 46 µM (inactive).

For `Cc1ccccc1-c1cncnc1Nc1ccc(F)cc1`, the Potency was > 46 µM (inactive).

In the case of `CN(Cc1ccco1)c1cc(-c2ccccc2Cl)ncn1`, the Potency was > 46 µM (inactive).

Regarding `COc1ccc(-n2c(=O)cnc3cnc(Oc4ccccc4)nc32)cc1`, the Potency is > 46 µM (inactive).

On to `COc1ncc2nc(-c3cccc(C#N)c3)c(=O)n(CCC#N)c2n1`, for which the Potency was > 46 µM (inactive).

`CN(Cc1ccco1)c1ncnc2ccc(-c3cccc(C#N)c3)cc12`: the Potency is > 46 µM (inactive).

On to `c1ccc(CNc2ccnc(-c3ccoc3)n2)cc1`, for which the Potency was > 46 µM (inactive).

In the case of `COc1ncc2nc(-c3cc(F)cc(F)c3)c(=O)n(CCC#N)c2n1`, the Potency is > 46 µM (inactive).

With `Cc1nc2cnc(Nc3ccccc3)nc2n(C)c1=O`, the Potency was > 46 µM (inactive).

On to `COc1ccc(-n2c(=O)c(C)nc3cnc(Oc4ccccc4)nc32)cc1`, for which the Potency was > 46 µM (inactive).

For `COc1ccccc1CCn1c(=O)c(-c2cc(F)cc(F)c2)nc2cncnc21`, the Potency was > 46 µM (inactive).

On to `COc1cccc(-c2ccc3ncnc(NC4CCNCC4)c3c2)c1`, for which the Potency was > 46 µM (inactive).

Take `COc1cccc(-c2cc(NCc3cccs3)ncn2)c1`: the Potency was > 46 µM (inactive).

For `Cn1c(=O)c(-c2cc(F)cc(F)c2)nc2cnc(Oc3ccccc3)nc21`, the Potency is > 46 µM (inactive).

With `CNc1nc(-c2ccccc2Cl)nc2ccccc12`, the Potency is > 46 µM (inactive).

For the compound `O=C(O)C1CCN(c2ncnc3ccc(-c4ccccc4C(F)(F)F)cc23)CC1`, the Potency was > 46 µM (inactive).

For `CC(=O)NCCNc1nc(-c2ccccc2Cl)nc2ccccc12`, the Potency was > 46 µM (inactive).

Regarding `CN(C)c1ccc(-c2cncnc2NCc2cccs2)cc1`, the Potency is > 46 µM (inactive).

On to `O=c1c(-c2ccc(F)cc2)nc2cnc(N3CCOCC3)nc2n1C[C@H]1CCCO1`, for which the Potency is > 46 µM (inactive).

With `Cc1cccc(CNc2ncncc2-c2cccc(C#N)c2)c1`, the Potency was > 46 µM (inactive).

For `COc1ccc(Oc2ncc3nc(-c4ccc(OC)cc4)c(=O)n(Cc4cccs4)c3n2)cc1`, the Potency is > 46 µM (inactive).

Take `Cc1cccc(CNc2ncncc2-c2ccc3c(c2)OCO3)c1`: the Potency is > 46 µM (inactive).

With `N#CCCn1c(=O)cnc2cnc(N3CCOCC3)nc21`, the Potency is > 46 µM (inactive).

Turning to `COc1ncc2nc(-c3cccs3)c(=O)n(-c3ccccc3)c2n1`, the Potency was > 46 µM (inactive).

Regarding `COc1ccc2[nH]cc(CCNc3cc(-c4ccccc4C(F)(F)F)ncn3)c2c1`, the Potency was > 46 µM (inactive).

`Cc1nc2cnc(Oc3cccc(Cl)c3)nc2n(CCC#N)c1=O`: the Potency was > 46 µM (inactive).

With `COc1ncc2ncc(=O)n(C)c2n1`, the Potency is > 46 µM (inactive).

Consider `c1ccc2c(-n3ccnc3)nc(-c3ccoc3)nc2c1`, for which the Potency is > 46 µM (inactive).

For `COc1cccc(-c2nccc(-n3ccnc3)n2)c1`, the Potency was > 46 µM (inactive).

With `CN(C)c1ccc(-c2cc(-n3ccnc3)ncn2)cc1`, the Potency is > 46 µM (inactive).
